# Pf growth 96h = inhibits malaria parasite growth, 96 h; P. falciparum luciferase reporter growth, 96 h; Potency, µM (highest dose often 28.7 µM), inactives show at the highest dose activity change, negative = inhibition, usual class: inhibitors; AID 504834; 320,000 tested, 6.9% active; also: potency is read from the fitted curve at half-maximal effect; % is scaled to controls: 0 for no effect and ±100 for the full control effect
#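 Cell-based qHTS: luciferase-tagged P. falciparum in erythrocytes (2% hematocrit, 0.05% parasitemia final) incubated with compounds for 96 hours, 37 C, 5% CO2; luciferase detection reagent then added and luminescence measured.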
# Pf growth 48h = P. falciparum growth inhibition at 48 hours (one generation). P. falciparum luciferase growth in erythrocytes, 48 h. 310,000 tested, 5.9% active. AID 504832. Potency, µM (titrated, usually from 28.7 µM), for the others: at the highest dose activity change, negative = inhibition, usual class: inhibitors; also: potency is read from the fitted curve at half-maximal effect; % is scaled to controls: 0 for no effect and ±100 for the full control effect
#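 Read-out is firefly luciferase luminescence from an integrated reporter in P. falciparum, so falling signal marks reduced parasite growth. Infected erythrocytes were at 2% hematocrit and 0.1% parasitemia (final) in Albumax-supplemented RPMI 1640.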
# Cycloheximide cs = counter-screen hit for Shiga toxin inhibitors, cycloheximide; cell reporter, cycloheximide protein synthesis inhibition counterscreen; max response, %; 300,000 tested, 12% active; in the data active = max response mostly above about 13%, no sharp cut-off; inactive = mostly below about 14%; also: read at 38.3 µM for the half of the compounds with a filed dose; 0% is about no effect
# Shiga inhibitor = inhibitors of Shiga toxin in Vero cells. inhibition, % at 38.7 µM. Vero cells, Shiga toxin protein synthesis inhibition reporter. AID 2315. 290,000 tested, 9.2% active; in the data active = inhibition mostly above about 28%, no sharp cut-off; inactive = mostly below about 43%; also: 0% is about no effect
# NS1 function inh = inhibitors of influenza NS1 protein function. AID 2326. Potency, µM (highest dose often 46.1 µM), for the others: at the top dose activity, positive = more growth. 270,000 tested, 0.4% active; calls by dose curve; also: potency is read from the fitted curve at half-maximal effect; actives are rising curves; nearly all actives have a fitted effect of over 50% in size
#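 Compounds were scored for reversing the slow growth caused by influenza A NS1 in S. cerevisiae, measured by optical density at 600 nm. Assay medium contained 2% galactose at pH 6.0; NS1-free yeast of the same strain were the positive control.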
# Starred values were filed as active, the others as inactive; i = inactive; ? = inconclusive; . = no result given; [ ] = dose if it differs, or a comment. Hits are enriched below; roughly 21% of the tested compounds scored in any of these assays. Unless noted, calls follow the shape of the dose curve; as a rule, active = well fitted inhibition curve with a large enough effect; inconclusive = small, poorly fitted or top-dose-only effect, or another doubt; inactive = no such curve, though single readings can be large or run the other way.
SMILES,Pf growth 96h,Pf growth 48h,Cycloheximide cs,Shiga inhibitor,NS1 function inh
CC(C)C[C@H](NC(=O)[C@H](Cc1ccccc1)NC(=O)CNC(=O)CNC(=O)[C@@H](N)Cc1ccc(O)cc1)C(=O)N[C@@H](CCCN=C(N)N)C(=O)N[C@@H](CCCN=C(N)N)C(=O)N[C@@H](CCC(N)=O)C(=O)N[C@@H](Cc1ccccc1)C(=O)N[C@@H](CCCCN)C(=O)N[C@H](C(=O)N[C@H](C(=O)N[C@H](C(=O)O)[C@@H](C)O)C(C)C)C(C)C,.,.,-5,-4,.
COc1ccc(NC(=O)c2ccccc2)cc1,146%,i,.,.,.
COc1ccc(S(=O)(=O)N2CCCC(C(=O)NCc3cccnc3)C2)cc1OC (stereo unspecified),?,-20%,.,.,.
O=C(OC1CCCCC1)c1ccc(NC(=O)C2CCCCC2)cc1,12µM*,.,10,13,-7%
CCOC(=O)c1cccnc1SCC(=O)N(CC)c1cccc(C)c1,12µM*,.,-7,-11,-51%
O=C(c1cc(Cl)ccc1[N+](=O)[O-])N1CCc2ccccc2C1,33%,15%,-2,-7,2%
CNC(=S)NNC(=O)COc1cccc(C)c1C,8.3µM*,0%,-2,-7,-11%
CCOC(=O)c1c(S(=O)(=O)N2CCC(C)CC2)c(C)n(C)c1C,8.3µM*,10%,4,3,?
Cc1ccc(CN2CCN(CC(=O)NCc3ccc(Cl)cc3)C2=O)cc1,-1%,.,-4,-13,-6%
O=C(CN1C(=O)NC2(CCCc3ccccc32)C1=O)Nc1ccccc1OC(F)F (stereo unspecified),?,-19%,.,.,.
CC(=O)C1=C(c2ccccc2)NC(=S)NC1c1ccc(O)c(O)c1 (stereo unspecified),13µM*,-4%[5.75 µM],-2,-1,.
COc1ccc(/C=N/NC(=O)c2c(C)nnn2-c2nonc2N)cc1OC,-1%,?,12,-18,.
COc1ccccc1-c1ccc(SCC(=O)NC2CCCCC2)nn1,-13%,?,-2,-4,-5%
COc1ccccc1N1CCN(C(=O)CN(c2ccccc2OC)S(=O)(=O)c2ccccc2)CC1,1.3µM*,?,-1,11,-8%
CC1CCCCN1C(=S)NC(=O)c1ccco1 (stereo unspecified),-22%,-12%,.,.,.
Cc1cc(C)n(-c2nc(C)nc(NCc3ccccc3)n2)n1,47%,0%,4,39,-43%
CCCCC1CC(/C(C)=N/NC(N)=O)OC1=O (stereo unspecified),16%,-6%,-4,-3,13%
Cc1cccn2c(=O)c(/C=C(\C#N)C(N)=O)c(N3CCN(Cc4ccc5c(c4)OCO5)CC3)nc12,10µM*,9.3µM*,-4,-13,-1%
CSc1nc2ccccc2cc1/C=C(\C#N)c1cccc(Cl)c1,?,-2%,-2,-14,-5%
O=C(OCCN1CCOCC1)c1ccccc1,29%,9%,3,8,15%
Cc1[nH]nc(NCCO)c1[N+](=O)[O-],43%,1%,1,-5,.
Cc1c(O)ccc2c(CN3CCN(C/C=C/c4ccccc4)CC3)cc(=O)oc12,?,2.6µM*,-3,19,0%
COc1ccccc1C1c2[nH]c3ccccc3c2CCN1Cc1ccc(NC(C)=O)s1 (stereo unspecified),?,?,4,7,-13%
Cc1onc(-c2c(Cl)cccc2Cl)c1C(O)c1ccccc1 (stereo unspecified),1%,.,-4,12,-9%
COC(=O)CCn1nnc(-c2ccc(C)cc2)n1,.,9%,32*,60*,-8%
SMILES,Pf growth 96h,Pf growth 48h,Cycloheximide cs,Shiga inhibitor,NS1 function inh
Cc1cnc(C(=O)OCC(=O)c2ccc(C)s2)cn1,10%,4%,.,.,.
COc1ccccc1NC(=O)c1cc(-c2cc(OC)c(OC)c(OC)c2)nc2ccccc12,?,4.7µM*,6,12,10%
c1coc(-c2ccnc3nc(-n4cccc4)nn23)c1,?,10µM*,6,-6,.
COc1ccc(-n2c(CCc3ccccc3)nnc2SCC(=O)NCc2ccccc2)cc1,10µM*,.,-4,-17,0%
Cc1ccc(C(C(=O)NC2CCCC2)N(C(=O)Cc2cccs2)c2ccc(C)c(C)c2)o1 (stereo unspecified),10µM*,10µM*,7,11,-3%
CCc1ccc(NC(=O)c2ccccc2NC(=O)C2CCCO2)cc1 (stereo unspecified),157%,.,65*,51,-7%
COCC(=O)Nc1c(C(=O)Nc2ccccc2OC)oc2ccccc12,?,-18%,9,3,-9%
C#CCOCCOCCOCCNc1nc(N2CCN(C(=O)CCCCCCCCCCNC(=O)Cn3cc(CCCCCN)nn3)CC2)nc(N2CCN(C(=O)CCCCCCCCCCNC(=O)[C@@H]([C@H](C)O)n3cc(C)nn3)CC2)n1,0.52µM*,0.33µM*,.,.,.
CCN(CC(=O)O)S(=O)(=O)c1cc(Cl)ccc1Cl,13µM*,7%,-2,-2,5%
Cc1cc(NC(=O)CSc2nnc(-c3ccccc3Cl)o2)no1,4%,-18%,-2,-5,-2%
C=CCn1c(SCCC(=O)O)nc2c1c(=O)n(C)c(=O)n2C,.,3%,-2,-10,-2%
Cc1cc(C)nc(NC(=O)c2c(-c3ccccc3Cl)noc2C)n1,?,22%,-1,-12,-19%
CC(=O)Nc1cccc(/C(C)=N/NC(=O)c2cccs2)c1,14%,59%,56*,46*,-5%
Cc1ccc(C(=O)Nc2cc3ccccc3oc2=O)cc1,11%,14%,29*,32,5%
O=C(O)c1ccc(COc2ccc(/C=N/NC(=O)c3cccs3)cc2)cc1,91%,42%,73,113,-3%
O=C1N(c2ccccc2C(F)(F)F)O[C@]1(c1ccccc1)C1CCCC1,1.3µM*,1.7µM*,.,.,.
CCCC(CCC)=NNC(=O)c1ccccc1F,85%,33%,19,17,.
Cc1ccc(N/N=C(\C#N)C(N)=S)c(C)c1,?,4%,13*,41,-56%
N#Cc1cccc(NC(=O)COC(=O)C2CCC2)c1,15%,10%,.,.,.
NC(CSCC(=O)O)C(=O)O (stereo unspecified),5%,9%,5,-4,.
CCC(=O)N1CCc2cc(S(=O)(=O)CCC(=O)O)ccc21,7.4µM*,14%,-4,-12,6%
Cc1[nH]nc(Nc2ccc(Br)cc2)c1[N+](=O)[O-],205%,160%,56*,112*,-34%
COc1ccc(C2CC(c3cccs3)=NN2C(=O)CSc2nc(=O)n3ccccc3n2)cc1 (stereo unspecified),8.3µM*,13µM*,.,.,.
COc1cc(-c2cc(C(=O)Nc3cc(S(=O)(=O)N4CCOCC4)ccc3C)c3ccccc3n2)cc(OC)c1OC,1µM*,2.9µM*,.,.,.
CCn1c(=N)n(CC(=O)c2ccc(Cl)c(Cl)c2)c2ccccc21,29%,?,40*,74*,3%
SMILES,Pf growth 96h,Pf growth 48h,Cycloheximide cs,Shiga inhibitor,NS1 function inh
Cc1cccc(C(=O)N/N=C/c2ccc(OC3CSC3)cc2)c1,12%,?,24*,15,0%
Cc1ccc(NC2(C#N)C(=O)Nc3ccccc32)cc1C (stereo unspecified),?,13%,5,-7,.
Cc1occc1-c1nnc(SCC(=O)c2ccc3c(c2)OCCO3)n1CC1CCCO1 (stereo unspecified),9%,-14%,23*,40*,2%
N#CC1=C(N)NC(SCC(=O)Nc2ccccc2)=C(C#N)C12CCCCC2,13µM*,?,-3,-6,-14%
C=CCN(C(=O)C1=NN(C2CCS(=O)(=O)C2)C(=O)CC1)c1nc(-c2ccc([N+](=O)[O-])cc2)cs1 (stereo unspecified),411%,142%,38*,42,6%
O=C(O)c1cc[c]([Hg][Cl])cc1,5.2µM*,5.9µM*,.,.,-59%

# Assay outcomes as filed in PubChem.
